The text below walks through data of PubChem BioAssay (NCI).

Where “and” joins values, the source holds several entries; their conditions need not be identical. Equal entries are not always repeated. The panel holds about 83,000 compounds, 20% with a hit somewhere; the sample as a whole holds those more often.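 In brief: 96-well plates, 48 h treatment, single concentration, percent growth endpoint.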 A number with no mark means an inactive call. Calls of active or inactive are those of the source. The calls were made as follows: active = growth percent below 10; inactive = the rest.

The subject of this assay is MDA-MB-468 breast. Description: NCI-60 one-dose screen, 48 h (100 = growth as untreated, 0 = no growth, -100 = all killed). The settings on record: 10 µM unless noted.
As to `O=C(/C=C1\C=CN(CCCCCCF)c2ccccc21)n1ccc2ccccc21`, the growth was 84.9%. Consider `Cc1ccc(/C=C/C(=O)c2ccc(-n3cc(CN4CCN(c5cc6c(cc5F)c(=O)c(C(=O)O)cn6C5CC5)CC4)nn3)cc2)cc1`, for which the growth was 77.1%.

Regarding `NC(=S)N/N=C(/CCN1CCCC1)CC(C1=C(O)C2=CCCCC2OC1=O)c1ccccc1` (centres undefined), the growth is 17.9%. Take `COc1ccccc1/C=N\N=C(N/N=C/c1ccccc1OC)N/N=C/c1ccccc1OC`: the growth is 58.3% and 10.5%. As to `O=C(O)c1ccc(-n2cc(/C=N/Nc3ccc(Cl)cc3)c(-c3ccc(F)c(F)c3)n2)cc1`, the growth was 83.2%.

`COc1cc(/C=C/C(=O)CC(=O)/C=C/c2cc(Br)c(OC)c(OC)c2)cc(Br)c1OC`: the growth was 97.2%. With `Cc1ccc(-c2cnc3sc4ccc(Cl)cc4n23)cc1`, the growth was 103%.

Consider `Cc1ccc(/C=C/C(=O)c2ccc(F)cc2)s1`, for which the growth was 42.2%. On to `CN=C(N)N/N=C(\C)c1ccc2c(c1)Cc1cc(/C(C)=N/NC(N)=NC)ccc1-2`, for which the growth was -90.7% (active).

For the molecule `CN1C(=O)C(C2=NN(C=O)C(c3ccc(F)cc3)C2)C(=O)N(C)C1=O` (centres undefined), the growth was 89.4%. `Clc1nc(-c2ccccn2)nc2sc3c(c12)CCCCCC3`: the growth was -84.3% (active). In the case of `COc1ccc(-c2cn(Cc3cc4ccccc4s3)nn2)cc1OCCN1CCCCC1` it was 63.8%. As for `O=C(Cn1cc(COc2ncnc3c2cnn3-c2ccccc2)nn1)Nc1ccccn1`, the growth was 97.7%.

Turning to `CC(=O)Nc1nc(N)nc(NC(C)=O)c1N=O`, the growth is 118%.
